# In PubChem BioAssay (NCI):
# This is part of a sample that, as a whole, favours compounds with a hit. Of some 83,000 tested, about 20% had one in any assay.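 Activity criterion: percent growth below 10, measured after cells in 96-well plates were exposed to a single compound concentration for 48 hours.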 Unmarked numbers belong to inactive results. Calls of active or inactive are those of the source.
# Columns and labels:
# Assay in all cases: NCI-60 one-dose screen, 48 h (100 = growth as untreated, 0 = no growth, -100 = all killed)
# Conditions in all cases: 10 µM
# SR leukemia = tested on: SR leukemia
# RPMI-8226 leukemia = tested on: RPMI-8226 leukemia
# OVCAR-8 ovarian = tested on: OVCAR-8 ovarian
# OVCAR-5 ovarian = tested on: OVCAR-5 ovarian
# OVCAR-4 ovarian = tested on: OVCAR-4 ovarian
# SK-OV-3 ovarian = tested on: SK-OV-3 ovarian
# IGROV1 ovarian = tested on: IGROV1 ovarian
# OVCAR-3 ovarian = tested on: OVCAR-3 ovarian
# HS 578T breast = tested on: HS 578T breast
# NCI/ADR-RES ovarian = tested on: NCI/ADR-RES ovarian
# T-47D breast = tested on: T-47D breast
# BT-549 breast = tested on: BT-549 breast
# MDA-MB-435 melanoma = tested on: MDA-MB-435 melanoma
# SW-620 colon = tested on: SW-620 colon
# MCF7 breast = tested on: MCF7 breast
# HCT-116 colon = tested on: HCT-116 colon
# HCC-2998 colon = tested on: HCC-2998 colon
# KM12 colon = tested on: KM12 colon
Structure (SMILES),growth (SR leukemia),growth (RPMI-8226 leukemia),growth (OVCAR-8 ovarian),growth (OVCAR-5 ovarian),growth (OVCAR-4 ovarian),growth (SK-OV-3 ovarian),growth (IGROV1 ovarian),growth (OVCAR-3 ovarian),growth (HS 578T breast),growth (NCI/ADR-RES ovarian),growth (T-47D breast),growth (BT-549 breast),growth (MDA-MB-435 melanoma),growth (SW-620 colon),growth (MCF7 breast),growth (HCT-116 colon),growth (HCC-2998 colon),growth (KM12 colon)
O=C(CCNC(=O)c1nc(-c2ccccc2)n(-c2ccc(Cl)cc2)n1)NO,98.6%,103%,108%,96.4%,106%,92.4%,102%,98.7%,107%,109%,78.7%,115%,106%,106%,102%,94%,93.5%,93.7%
Cc1nc2n(c(=O)c1CCN1CCC(c3noc4cc(F)ccc34)CC1)CCC[C@@H]2O,93.8%,111%,97.5%,88.6%,105%,103%,105%,106%,100%,97.2%,84.1%,99.4%,98.8%,101%,84.7%,99.5%,109%,99.9%
CCOC(=O)CC(S(=O)(=O)c1ccccc1)S(=O)(=O)c1ccccc1,89.1%,97.4%,103%,109%,94%,112%,107%,63.1%,105%,104%,88.1%,110%,107%,8.23% (active),101%,102%,109%,97.1%
Cc1noc(C)c1CSc1ccccc1C(=O)N1CCN(c2cccc(C(F)(F)F)c2)CC1,39%,54.3%,94.2%,88.1%,67%,75.3%,83.7%,82.1%,90.4%,72.3%,49.2%,61%,82.6%,86.5%,79.4%,55.3%,93.6%,79.2%
COc1cc2cc(Oc3ccc(NC(=O)Nc4ccc(Cl)c(C(F)(F)F)c4)cc3)c(C)nc2cc1OC,-32.5% (active),-26.4% (active),7.34% (active),18%,17.1%,-4.09% (active),-7.69% (active),-27.3% (active),2.5% (active),2.01% (active),21.4%,-38.7% (active),-25.7% (active),7.51% (active),2.59% (active),-87.3% (active),-13.1% (active),-16.4% (active)
CC1CCCC(C(=O)O)C1C(=O)O (stereo unspecified),98.9%,94.1%,94.4%,99.8%,103%,90.4%,106%,110%,95.4%,102%,90.9%,95.9%,102%,98.9%,103%,99.5%,92.9%,106%
COc1cc2cc(Oc3ccc(NC(=O)c4ccccc4)cc3)c(C)nc2cc1OC,70.2%,96.8%,22.7%,112%,78.9%,73.4%,91.5%,83.4%,57.1%,81.3%,79.8%,82.3%,104%,109%,78.7%,87.1%,125%,94.5%
CC[C@@H](C(=O)[C@H](C)[C@H](O)[C@@H](C)[C@H]1O[C@H]([C@@H](CC)C(=O)O)CC[C@H]1C)C1O[C@]2(C=C[C@@H](O)[C@]3(CC[C@@](C)([C@H]4CC[C@](O)(CC)[C@H](C)O4)O3)O2)[C@H](C)C[C@@H]1C (stereo partly specified),22.5%,-7% (active),49.1%,41.9%,43.4%,42.5%,41.1%,25.8%,21.9%,44%,25.5%,6.06% (active),-16.3% (active),24%,3.7% (active),22.2%,8.29% (active),24.5%
C=CCn1c(SCC(=O)Nc2ccc(C(=O)/C=C/c3ccc(OC)cc3)cc2)nnc1-c1ccc(OC)c(OC)c1,58.7%,34.3%,79.8%,110%,73.8%,98%,94.4%,89.6%,86.4%,86.4%,58.3%,75.8%,86.7%,97.2%,43.5%,55.5%,94.6%,87.9%
COc1cc2c(Nc3ccc(S(N)(=O)=O)cc3)ncnc2c(OC)c1OC,99.9%,99.1%,106%,105%,102%,75.5%,96.1%,90.4%,96%,96.5%,97%,126%,105%,95.7%,96.6%,108%,98.4%,99.2%
CNS(=O)(=O)Oc1ccc(-c2ccc3occc3c2)cc1,111%,109%,99.5%,88.8%,98.4%,111%,99.8%,107%,110%,102%,89.1%,91.5%,100%,102%,111%,95.5%,96.5%,99%
CC(C)c1cc(N=O)cc(C(C)C)c1O,106%,93.5%,103%,97.2%,104%,109%,121%,110%,107%,99.8%,108%,111%,109%,100%,103%,110%,104%,111%
C#CCOc1c(OC)cc(C(=O)/C(C)=C/c2cccc(N=[N+]=[N-])c2)cc1OC,28.7%,43.7%,28.6%,42.9%,55.9%,32.1%,33.2%,-0.611% (active),46%,13.6%,44.3%,11.4%,-19% (active),36.5%,16.4%,6.9% (active),21.4%,26.6%
CCn1c(SCc2ccc(C)cc2)nnc1-c1nn(-c2ccc(Cl)cc2Cl)c(-c2ccc(Cl)cc2)c1C,6.14% (active),-3.78% (active),12.9%,26.8%,16.9%,-7.12% (active),30.8%,15.8%,38.4%,52.1%,-8.15% (active),-7.34% (active),19.7%,20.4%,4.46% (active),1.74% (active),23.4%,15.8%
COc1ccc(/C(C#N)=C/c2cccc(OC)c2OC)cc1,41.2%,91.1%,96%,97.7%,98.8%,96.2%,80.6%,94.2%,91.6%,53.3%,80.7%,78.1%,9.46% (active),65.2%,66%,89.7%,78.4%,56.7%
CCOC(=O)c1cc(C(=O)c2cc(OC)c(OC)c(OC)c2)n2c1ccc1c3cccnc3ccc12,17.5%,61.8%,56.2%,91.9%,89.7%,78.1%,67.8%,61.5%,72.8%,33.9%,50.7%,68.9%,8.8% (active),23.6%,28.8%,21.6%,81.9%,41.5%
Cc1ccc(-c2c3c(N)nc(-c4cccnc4)nc3nc3c2c(C)nn3-c2ccccc2)cc1,82.5%,81.2%,82%,90.8%,50.8%,66.2%,103%,104%,72%,90.3%,81.8%,100%,82.7%,102%,87.7%,81.1%,103%,97.1%
